Measured values from PubChem BioAssay (NCI).
About 83,000 compounds went through this panel and 20% of them were active in at least one assay; those are over-represented in the sample as a whole.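 Compound tested at a single concentration for 48 hours in 96-well plates; a percent growth value below 10 was scored as active.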 Activity calls are given as the source filed them.

Tests used:
Assay in all cases: NCI-60 one-dose screen, 48 h (100 = growth as untreated, 0 = no growth, -100 = all killed)
Conditions in all cases: 10 µM unless noted
NCI-H23 lung = system: NCI-H23 lung
NCI-H226 lung = system: NCI-H226 lung
NCI-H322M lung = system: NCI-H322M lung
HOP-62 NSCLC = system: HOP-62 NSCLC
NCI-H460 lung = system: NCI-H460 lung
HOP-92 NSCLC = system: HOP-92 NSCLC
NCI-H522 lung = system: NCI-H522 lung
A549/ATCC NSCLC = system: A549/ATCC NSCLC
786-0 renal = system: 786-0 renal
COLO 205 colon = system: COLO 205 colon
DU-145 prostate = system: DU-145 prostate
K-562 leukemia = system: K-562 leukemia
MALME-3M melanoma = system: MALME-3M melanoma
MDA-MB-231 breast = system: MDA-MB-231 breast
RXF 393 renal = system: RXF 393 renal
SF-268 CNS = system: SF-268 CNS
SF-295 CNS = system: SF-295 CNS
SF-539 CNS = system: SF-539 CNS
UACC-257 melanoma = system: UACC-257 melanoma
M14 melanoma = system: M14 melanoma

Measured: growth

CC(C)c1ccc(-n2c(=S)[nH]c3sc4cc(O)ccc4c3c2=O)cc1
inactive: NCI-H23 lung 98.6% | NCI-H226 lung 92.5% | NCI-H322M lung 90.4% | HOP-62 NSCLC 102% | NCI-H460 lung 101% | HOP-92 NSCLC 80.2% | NCI-H522 lung 99.9% | A549/ATCC NSCLC 106% | 786-0 renal 103% | COLO 205 colon 102% | DU-145 prostate 104% | K-562 leukemia 107% | MALME-3M melanoma 87.1% | MDA-MB-231 breast 95.4% | RXF 393 renal 91.2% | SF-268 CNS 99.4% | SF-295 CNS 103% | SF-539 CNS 93.6% | UACC-257 melanoma 111% | M14 melanoma 94.6%

O=C(Nc1cccc(-c2ccc(N3CCOCC3)nn2)c1)Nc1cccc(C(F)(F)F)c1
inactive: NCI-H23 lung 70.4% | NCI-H226 lung 61.8% | NCI-H322M lung 89.6% | HOP-62 NSCLC 76.8% | NCI-H460 lung 79.1% | HOP-92 NSCLC 58.6% | NCI-H522 lung 46.4% | A549/ATCC NSCLC 56.4% | 786-0 renal 92.1% | COLO 205 colon 81% | DU-145 prostate 80.5% | K-562 leukemia 46.1% | MALME-3M melanoma 89.5% | MDA-MB-231 breast 80.1% | RXF 393 renal 81.5% | SF-268 CNS 91.2% | SF-295 CNS 52% | SF-539 CNS 89.1% | UACC-257 melanoma 69.7% | M14 melanoma 63.1%

CC/C(=C(/c1ccc(Cl)cc1)c1ccc(OCCN(C)C)cc1)c1ccc(Cl)cc1
inactive: NCI-H23 lung 73.5% | NCI-H226 lung 87.5% | NCI-H322M lung 83.6% | HOP-62 NSCLC 78.5% | NCI-H460 lung 37.3% | HOP-92 NSCLC 83.7% | NCI-H522 lung 70.3% | A549/ATCC NSCLC 61.2% | 786-0 renal 66.3% | DU-145 prostate 77.7% | K-562 leukemia 16% | MALME-3M melanoma 73.9% | MDA-MB-231 breast 83.3% | RXF 393 renal 68.5% | SF-268 CNS 77.4% | SF-295 CNS 69.7% | SF-539 CNS 86.2% | UACC-257 melanoma 72.2% | M14 melanoma 88.1%
active: COLO 205 colon -16.1%

CCc1ncnc2c1ccn2C(C)c1ccc(OC)c(F)c1 (stereo not given)
inactive: NCI-H23 lung 38.9% | NCI-H226 lung 77.2% | NCI-H322M lung 79.7% | HOP-62 NSCLC 41.3% | NCI-H460 lung 30.8% | HOP-92 NSCLC 43.2% | NCI-H522 lung 43.3% | A549/ATCC NSCLC 41.1% | 786-0 renal 74.9% | COLO 205 colon 26.3% | DU-145 prostate 82.3% | K-562 leukemia 11.5% | MALME-3M melanoma 74.9% | MDA-MB-231 breast 56.7% | RXF 393 renal 76.5% | SF-268 CNS 63.2% | SF-295 CNS 36% | SF-539 CNS 70.6% | UACC-257 melanoma 40% | M14 melanoma 36.3%

O=C(NCCCl)Nc1ncccc1OCc1ccccc1
inactive: NCI-H23 lung 99.6% | NCI-H226 lung 104% | NCI-H322M lung 92.4% | HOP-62 NSCLC 100% | NCI-H460 lung 101% | HOP-92 NSCLC 103% | NCI-H522 lung 85.3% | A549/ATCC NSCLC 103% | 786-0 renal 100% | COLO 205 colon 106% | DU-145 prostate 105% | K-562 leukemia 103% | MALME-3M melanoma 103% | MDA-MB-231 breast 101% | RXF 393 renal 108% | SF-268 CNS 102% | SF-295 CNS 99.9% | SF-539 CNS 106% | UACC-257 melanoma 107% | M14 melanoma 99.8%

COc1ccc(C2CC(c3ccc(Nc4nc(Nc5ccccc5)nc(Nc5ccccc5)n4)cc3)=NN2C(C)=O)cc1 (stereo not given)
active: RXF 393 renal -10.9%
inactive: NCI-H23 lung 97.4% | NCI-H226 lung 98.1% | NCI-H322M lung 107% | HOP-62 NSCLC 95.2% | NCI-H460 lung 116% | HOP-92 NSCLC 78% | NCI-H522 lung 88.7% | A549/ATCC NSCLC 88.1% | 786-0 renal 88.5% | COLO 205 colon 111% | DU-145 prostate 144% | K-562 leukemia 75.2% | MALME-3M melanoma 110% | MDA-MB-231 breast 95.5% | SF-268 CNS 139% | SF-295 CNS 99.5% | SF-539 CNS 121% | UACC-257 melanoma 88.4% | M14 melanoma 107%

COC(=O)CC[C@@H]1O[C@@H](c2cccc(C(F)(F)F)c2)[C@@H](O)[C@H]1O
inactive: NCI-H23 lung 94.2% | NCI-H226 lung 103% | NCI-H322M lung 103% | HOP-62 NSCLC 103% | NCI-H460 lung 102% | HOP-92 NSCLC 84.3% | NCI-H522 lung 98.6% | A549/ATCC NSCLC 107% | 786-0 renal 103% | COLO 205 colon 108% | DU-145 prostate 103% | K-562 leukemia 112% | MALME-3M melanoma 99.1% | MDA-MB-231 breast 108% | RXF 393 renal 95.3% | SF-268 CNS 101% | SF-295 CNS 104% | SF-539 CNS 97.2% | UACC-257 melanoma 106% | M14 melanoma 102%
